The source made the active and inactive calls. How the source made its calls: active means hit-call score of the fitted dose curve at least 0.9, where 1 is the maximum; inactive means score below 0.9.

Holding throughout (settings): mRNA level, 48 h; actives raise or lower the signal
Read-out in assay [1]: Cytochrome P450 4A22 (Homo sapiens) (UniProt Q5TCH4)
Briefly: LTEA_HepaRG_CYP4A22: Life Technologies and Expression Analysis (LTEA) Assay for Cytochrome P450 4A22 (CYP4A22) using HepaRG (AID 2283495). A digest of the protocol: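 HepaRG, 48 h post-plating -> serum-free induction medium; dosed 48 h, duplicate, 8 conc. (100 uM top, half-log), 0.5% DMSO. Readout: CYP4A22 mRNA by qRT-PCR, ACTB/GAPDH/POLR2A normalization; gain/loss fit relative to DMSO.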

Read-out in assay [2]: Cytochrome P450 7A1 (Homo sapiens) (UniProt P22680)
Briefly: LTEA_HepaRG_CYP7A1: Life Technologies and Expression Analysis (LTEA) Assay for Cytochrome P450 7A1 (CYP7A1) using HepaRG (AID 2283496). A digest of the protocol:
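Using 0.5% DMSO as vehicle and baseline, chemicals were tested in duplicate over an 8-point range from 100 uM on HepaRG cells for 48 h; qRT-PCR signals were normalised to ACTB, GAPDH and POLR2A.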

Read-out in assay [3]: Glutathione S-Transferase (GSTA2), GSTA2 (gene 2939)
Briefly: LTEA_HepaRG_GSTA2: Life Technologies and Expression Analysis (LTEA) Assay for Glutathione S-Transferase (GSTA2) using HepaRG (AID 2283497). The method in brief:
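qRT-PCR readout of GSTA2 transcript, normalized to three housekeeping genes, fitted bidirectionally against 0.5% DMSO baseline. Differentiated HepaRG cells received compound for 48 h at 8 concentrations (top 100 uM, half-log steps).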

Read-out in assay [4]: growth arrest and DNA damage 45 (GADD45G), GADD45G (gene 10912)
Put plainly: LTEA_HepaRG_GADD45G: Life Technologies and Expression Analysis (LTEA) Assay for growth arrest and DNA damage 45 (GADD45G) using HepaRG (AID 2283499). The method in brief: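 HepaRG, 48 h exposure, top 100 uM, half-log 8-point series, 0.5% DMSO vehicle, duplicates. Readout: GADD45G transcript by qRT-PCR (Fluidigm array), housekeeping-normalised (ACTB/GAPDH/POLR2A). Bidirectional curve fit vs DMSO baseline.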

Read-out in assay [5]: Glutamate-cysteine ligase regulatory (GCLM), GCLM (gene 2730)
Put plainly: LTEA_HepaRG_GCLM: Life Technologies and Expression Analysis (LTEA) Assay for Glutamate-cysteine ligase regulatory (GCLM) using HepaRG (AID 2283500). A digest of the protocol: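 HepaRG, 48 h dosing, 100 uM top, half-log x8, 0.5% DMSO vehicle. Readout: GCLM mRNA by TaqMan qRT-PCR, housekeeping-normalized (ACTB/GAPDH/POLR2A). Curves fit bidirectionally vs DMSO baseline.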

Read-out in assay [6]: Heat shock 70 kDa protein 1 (HSPA1A), gene 3303
Put plainly: LTEA_HepaRG_HSPA1A: Life Technologies and Expression Analysis (LTEA) Assay for Heat shock 70 kDa protein 1 (HSPA1A) using HepaRG (AID 2283502). The method in brief:
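HepaRG, 48 h exposure, 8-pt half-log CRC from 100 uM in 0.5% DMSO, duplicates. Readout: TaqMan qRT-PCR of HSPA1A mRNA, housekeeping-normalized (ACTB/GAPDH/POLR2A). Bidirectional fit vs 0.5% DMSO baseline.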

Read-out in assay [7]: Hypoxia-inducible factor 1-alpha (Homo sapiens) (UniProt Q16665)
Put plainly: LTEA_HepaRG_HIF1A: Life Technologies and Expression Analysis (LTEA) Assay for Hypoxia-inducible factor 1 (HIF1A) Trancription factor using HepaRG (AID 2283503). A digest of the protocol: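 Gain- or loss-of-signal HIF1A mRNA changes are fitted against a DMSO baseline. HepaRG cultures receive eight concentrations, highest 100 uM, for 48 h in serum-free induction medium with 0.5% DMSO.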

Read-out in assay [8]: 3-Hydroxy-3-Methylglutaryl-CoA Synthase 2 (HMGCS2), HMGCS2 (gene 3158)
Briefly: LTEA_HepaRG_HMGCS2: Life Technologies and Expression Analysis (LTEA) Assay for 3-Hydroxy-3-Methylglutaryl-CoA Synthase 2 (HMGCS2) using HepaRG (AID 2283504). A digest of the protocol: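 qRT-PCR read-out of HMGCS2 transcript, normalised to three housekeeping genes, in HepaRG cells after 48 h chemical exposure. Eight-point curves from 100 uM, half-log dilutions, 0.5% DMSO vehicle; gain or loss fitted relative to DMSO baseline.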

Read-out in a further assay: HGF (gene 3082)
Put plainly: LTEA_HepaRG_HGF: Life Technologies and Expression Analysis (LTEA) Assay for Hepatocyte Growth Facto (HGF) using HepaRG (AID 2283505). A digest of the protocol: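 HepaRG, 48 h dosing, 8-pt half-log series from 100 uM in 0.5% DMSO, duplicates. Readout: TaqMan qRT-PCR of HGF mRNA, housekeeping-normalized; bidirectional curve fit vs DMSO baseline.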

Read-out in assay [9]: Insulin Like Growth Factor 1 (IGF1), IGF1 (gene 3479)
Briefly: LTEA_HepaRG_IGF1: Life Technologies and Expression Analysis (LTEA) Assay for Insulin Like Growth Factor 1 (IGF1) using HepaRG (AID 2283506). A digest of the protocol: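 qRT-PCR readout of IGF1 mRNA, normalized to three housekeeping genes, after 48 h chemical exposure of HepaRG cells. Concentrations: 8-point half-log series, top 100 uM, 0.5% DMSO vehicle. Gain or loss fitted against DMSO baseline.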

Read-out in assay [10]: Intercellular Adhesion Molecule 1 (ICAM1), ICAM1 (gene 3383)
Put plainly: LTEA_HepaRG_ICAM1: Life Technologies and Expression Analysis (LTEA) Assay for Intercellular Adhesion Molecule 1 (ICAM1) using HepaRG (AID 2283507). The method in brief: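 HepaRG, 48 h exposure, 8-pt half-log series from 100 uM, 0.5% DMSO vehicle, duplicates. Readout: TaqMan qRT-PCR mRNA, housekeeping-normalized (ACTB/GAPDH/POLR2A). Bidirectional curve fit vs DMSO baseline.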

Read-out in assay [11]: Insulin-like growth factor-binding protein 1 (IGFBP1), IGFBP1 (gene 3484)
Put plainly: LTEA_HepaRG_IGFBP1: Life Technologies and Expression Analysis (LTEA) Assay for Insulin-like growth factor-binding protein 1 (IGFBP1) using HepaRG (AID 2283508). The method in brief:
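qRT-PCR mRNA read-out (TaqMan, Fluidigm array), normalised to three housekeeping genes; HepaRG cells, 48 h exposure, 8-pt half-log series from 100 uM, 0.5% DMSO vehicle; bidirectional curve fit vs DMSO baseline.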

Read-out in assay [12]: Interleukin 6 Receptor (IL6R), IL6R (gene 3570)
Briefly: LTEA_HepaRG_IL6R: Life Technologies and Expression Analysis (LTEA) Assay for Interleukin 6 Receptor (IL6R) using HepaRG (AID 2283510).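 On AC50: differentiated human HepaRG liver cells in serum-free induction medium.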 A digest of the protocol:
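HepaRG, 48 h exposure, 8-pt half-log series, top 100 uM, 0.5% DMSO vehicle, duplicates. Read-out: TaqMan qRT-PCR of IL6R transcript, housekeeping-gene normalized. Gain or loss fitted relative to DMSO baseline.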

Read-out in assay [13]: Potassium channel subfamily K member 1 (KCNK1), KCNK1 (gene 3775)
Briefly: LTEA_HepaRG_KCNK1: Life Technologies and Expression Analysis (LTEA) Assay for Potassium channel subfamily K member 1 (KCNK1) using HepaRG (AID 2283511). A digest of the protocol: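 HepaRG, 48 h exposure, 8-pt half-log series top 100 uM, 0.5% DMSO vehicle, duplicates. Readout: KCNK1 transcript by qRT-PCR (Fluidigm array), housekeeping-normalized; bidirectional curve fit relative to DMSO baseline.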

Read-out in assay [14]: Keratin 19 (KRT19), KRT19 (gene 3880)
Briefly: LTEA_HepaRG_KRT19: Life Technologies and Expression Analysis (LTEA) Assay for Keratin 19 (KRT19) using HepaRG (AID 2283512). A digest of the protocol: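 HepaRG, 48 h chemical exposure, 8-pt half-log CRC from 100 uM, 0.5% DMSO vehicle, duplicates. Readout: TaqMan qRT-PCR of KRT19 mRNA, housekeeping-normalized (ACTB/GAPDH/POLR2A). Bidirectional fit vs DMSO baseline.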

Read-out in assay [15]: Lipase C (LIPC), LIPC (gene 3990)
Put plainly: LTEA_HepaRG_LIPC: Life Technologies and Expression Analysis (LTEA) Assay for Lipase C (LIPC) using HepaRG (AID 2283514). The method in brief: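 HepaRG, 48 h exposure, 8-pt half-log series from 100 uM in 0.5% DMSO, duplicates. Readout: LIPC mRNA by Fluidigm qRT-PCR, housekeeping-normalized (ACTB/GAPDH/POLR2A). Gain or loss fitted bidirectionally against DMSO baseline.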

Read-out in assay [16]: Lipoprotein lipase (LPL), LPL (gene 4023)
Put plainly: LTEA_HepaRG_LPL: Life Technologies and Expression Analysis (LTEA) Assay for Lipoprotein lipase (LPL) using HepaRG (AID 2283515). A digest of the protocol:
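HepaRG, 48 h exposure, 8-pt half-log dilutions from 100 uM, 0.5% DMSO vehicle, duplicates; qRT-PCR (Fluidigm array) of LPL mRNA vs housekeeping genes; bidirectional curve fit relative to DMSO baseline.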

Read-out in assay [17]: MicroRNA 122 (MIR122), gene 406906
Put plainly: LTEA_HepaRG_MIR122: Life Technologies and Expression Analysis (LTEA) Assay for MicroRNA 122 (MIR122) using HepaRG (AID 2283516). Further: the transcript read is the microRNA miR-122. A digest of the protocol:
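qRT-PCR read-out (TaqMan, Fluidigm array), normalized to three housekeeping genes; HepaRG cells dosed 48 h at 8 concentrations up to 100 uM in 0.5% DMSO, duplicate; gain or loss fitted against DMSO baseline.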

Read-out in assay [18]: matrix metalloproteinase-10 (MMP10), MMP10 (gene 4319)
Briefly: LTEA_HepaRG_MMP10: Life Technologies and Expression Analysis (LTEA) Assay for matrix metalloproteinase-10 (MMP10) using HepaRG (AID 2283517). A digest of the protocol:
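Transcript levels come from Fluidigm qRT-PCR normalized to three housekeeping genes, with curves fitted bidirectionally against 0.5% DMSO. Human HepaRG cells were dosed for 48 hours at concentrations up to 100 uM.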

Read-out in another assay: MYC, MYC (gene 4609)
Put plainly: LTEA_HepaRG_MYC: Life Technologies and Expression Analysis (LTEA) Assay for MYC using HepaRG (AID 2283518). The method in brief: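 qRT-PCR read-out of MYC transcript (Fluidigm TaqMan, housekeeping-normalized) after 48 h chemical exposure of HepaRG cells; eight concentrations, top 100 uM, half-log steps. Bidirectional curve fitting against 0.5% DMSO vehicle baseline.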

Sequence of Hypoxia-inducible factor 1-alpha (Homo sapiens) (Q16665 whole entry, looked up): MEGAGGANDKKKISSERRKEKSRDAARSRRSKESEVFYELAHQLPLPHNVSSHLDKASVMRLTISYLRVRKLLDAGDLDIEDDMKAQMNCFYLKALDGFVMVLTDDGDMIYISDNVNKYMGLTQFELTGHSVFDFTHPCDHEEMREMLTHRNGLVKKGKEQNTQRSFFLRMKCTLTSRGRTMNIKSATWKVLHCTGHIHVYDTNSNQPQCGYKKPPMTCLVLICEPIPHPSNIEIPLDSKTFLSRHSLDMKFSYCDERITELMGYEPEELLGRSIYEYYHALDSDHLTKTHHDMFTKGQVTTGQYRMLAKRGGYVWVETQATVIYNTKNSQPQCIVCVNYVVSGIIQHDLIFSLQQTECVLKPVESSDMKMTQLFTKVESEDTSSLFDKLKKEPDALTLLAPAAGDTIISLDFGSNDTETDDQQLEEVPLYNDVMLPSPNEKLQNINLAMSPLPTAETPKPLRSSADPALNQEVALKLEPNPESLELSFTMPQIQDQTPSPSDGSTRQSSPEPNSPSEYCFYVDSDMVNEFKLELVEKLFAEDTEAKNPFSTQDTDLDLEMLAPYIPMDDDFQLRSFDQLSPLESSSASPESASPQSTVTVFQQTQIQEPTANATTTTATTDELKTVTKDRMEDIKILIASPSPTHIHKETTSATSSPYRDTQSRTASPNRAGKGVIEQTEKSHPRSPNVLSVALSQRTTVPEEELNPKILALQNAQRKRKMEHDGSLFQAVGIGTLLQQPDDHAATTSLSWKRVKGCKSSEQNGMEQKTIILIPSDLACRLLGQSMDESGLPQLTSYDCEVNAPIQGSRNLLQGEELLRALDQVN

As to `Cn1sc(Cl)cc1=O`, the call in [1], in [2], in [3], in assay [4], in assay [5] and in assay [6] was inactive. Further, the compound was classed as inactive (in assay [7]; in [8]; with HGF (gene 3082); in assay [9]; in [10]; in assay [11]). The outcome in assay [12], in assay [13], in assay [14], in assay [15], in [16] and in assay [17] was inactive. Also, the outcome is “inactive” in assay [18] and “inactive” in the assay with MYC, MYC (gene 4609).

The AC50 is the concentration giving half of the maximal activity seen. With `CCCCCCCCc1ccc(O)cc1`, the outcome (in assay [3]; in assay [4]; in assay [5]; in assay [6]; in [7]; in the assay with HGF (gene 3082)) was inactive. Further, the outcome in assay [9], in assay [10], in [11], in [12], in assay [13] and in [14] was inactive. In addition, the outcome is “inactive” in [15]; “inactive” in assay [16]; “inactive” in assay [17]; “inactive” in assay [18]; “inactive” in the assay with MYC, MYC (gene 4609). In addition, the AC50 in [8] was 64.6 µM (active).

Take `CC(=O)[O][Hg][c]1ccccc1`: the concentration at half-maximal activity (AC50) in assay [3] is 25.4 µM (active); in assay [4] it was 82.8 µM (active); in assay [5] it was 23 µM (active); in [6] it was 50 µM (active); in [8], 23.3 µM (active); with HGF (gene 3082), 2.1 µM (active). In addition, the AC50 in assay [9] was 23.1 µM (active); in assay [10] it was 0.558 µM (active); in [11], 4.6 µM (active); in [12], 20.6 µM (active); in assay [14], 4.54 µM (active); in assay [16], 29.3 µM (active). The half-maximal activity concentration (AC50) is 15.8 µM (active) in [18] and 24.2 µM (active) with MYC, MYC (gene 4609). In addition, the compound was called inactive in assay [7], in assay [13], in assay [15] and in assay [17].

Regarding `CCOP(=S)(OCC)SCSP(=S)(OCC)OCC`, the AC50 in [1] is 0.0742 µM (active); in [2], 9.92 µM (active); in [4], 1.49 µM (active); in [8] it was 9.92 µM (active); in assay [9], 0.0903 µM (active); in assay [12], 0.064 µM (active). The AC50 in the assay with MYC, MYC (gene 4609) is 0.09 µM (active). Besides, the compound was classed as inactive (in assay [3]; in assay [5]; in assay [6]; in assay [7]; in the assay with HGF (gene 3082); in assay [10]). For the same compound, the call in assay [11], in [13], in assay [14], in [15], in [16] and in assay [17] was inactive. In addition, the call in assay [18] was inactive.

Values taken from PubChem BioAssay (EPA / NIEHS).
